aSyn UTR act: Activators working through SNCA 5'UTR binding (MLPCN); alpha-synuclein 5'UTR reporter, activators screen; activity score, % (tested at 7.5 µM), hits read low; actives 7.1% (n = 300,000); AID 1814; in the data active = activity score below about -60%
Each line names hits and unclear results; the compound was inactive in the other large screens. A selection follows.

COCC(C)N=C1NN=C(c2cc(C)n(Cc3ccccc3Cl)c2C)CS1 (stereo unspecified)	aSyn UTR act -141
O=c1c(N2CCCCC2)coc2ccccc12	aSyn UTR act -86.2
O=C(NCCc1ccccc1)c1ccc(-n2cnnn2)cc1	aSyn UTR act -66
O=C(NC1CCCCC1)C(=O)c1c[nH]c2ccccc12	aSyn UTR act -115
Cc1cccn2c(=O)c3cc(C(=O)NC4CCCC4)n(C)c3nc12	aSyn UTR act -93.5
Nc1ccc(C(=O)N/N=C/c2ccccc2)cc1	aSyn UTR act -140.5
COC(=O)c1ccc(NC(=O)Cc2ccccc2)cc1	aSyn UTR act -123
COc1cccc2sc(N3CCN(C(=O)c4ccc([N+](=O)[O-])o4)CC3)nc12	aSyn UTR act -110
COc1cccc(-c2nnc(SCC(=O)Nc3cc(C)on3)o2)c1	aSyn UTR act -66
CC(=O)N(C)c1nc(-c2ccc(Cl)cc2)cs1	aSyn UTR act -116
Cc1ccc2nc(SC(C)C(=O)N3CCCCC3)[nH]c2c1 (stereo unspecified)	aSyn UTR act -81
O=C(NCCc1ccccc1)c1c[nH]c2c(F)cccc2c1=O	aSyn UTR act -94
COc1ccc(-c2noc(CSc3ccccc3)n2)cc1OC	aSyn UTR act -114
COc1nc(-c2ccccc2)ccc1-c1noc(-c2cccs2)n1	aSyn UTR act -198
O=C1C(Cl)=C(NCC2CCCO2)C(=O)N1CCc1ccccc1 (stereo unspecified)	aSyn UTR act -183
Cc1nc2ccccc2c(=O)n1/N=C1\C(=O)N(C)c2ccccc21	aSyn UTR act -83.2
CCc1nnc(NC(=O)c2cccc(NC(=O)C(C)C)c2)s1	aSyn UTR act -81
CCOc1ccc(N=NC2C(=O)N(C(N)=S)N=C2C)cc1 (stereo unspecified)	aSyn UTR act -141.9
CC(=O)NC1=NN(C(C)=O)C(c2ccc(C(C)C)cc2)S1 (stereo unspecified)	aSyn UTR act -77
Cc1ccc2ccc(C3C(=O)c4ccccc4C3=O)nc2c1	aSyn UTR act -146
CCOC(=O)N/N=C/C(Cl)=C/c1ccccc1	aSyn UTR act -128
O=C(N=C1c2ccccc2CN1c1ccc(F)c(Cl)c1)c1cccnc1Cl	aSyn UTR act -106
CC1Sc2n(c3ccccc3[n+]2C)N=C1c1ccccc1 (stereo unspecified)	aSyn UTR act -63
COc1ccc(C(=O)/C=C/c2ccccc2OC)c(OC(=O)c2ccc([N+](=O)[O-])cc2)c1	aSyn UTR act -332.2
O=C(CCCc1cccs1)Nc1nc2c(s1)CCCC2	aSyn UTR act -171
Cc1ccccc1NC(=O)c1csc2c1CCCC2	aSyn UTR act -67
CC(C)(C)C(=O)OCc1nc(-c2ccc(Cl)cc2)cs1	aSyn UTR act -133
Cc1csc(Nc2ccc(Cl)cc2)n1	aSyn UTR act -112.6
COc1cccc(C(=O)N/N=C(\C)c2ccc(NC(=O)Cc3ccccc3)cc2)c1OC	aSyn UTR act -88
CC(=O)c1ccc(NC(=S)N2CCCC(CO)C2)cc1 (stereo unspecified)	aSyn UTR act -82
COC(=O)c1ccc(NC(=O)c2cccc(Cl)c2)o1	aSyn UTR act -86
CC(C)c1ccc(NC(=S)NC2CCCCCC2)cc1	aSyn UTR act -185
CC(C)C(=O)Nc1cccc(C(=O)Nc2nnc(C(C)C)s2)c1	aSyn UTR act -120
Cc1ccccc1OCCN1C(=O)c2ccccc2C1=O	aSyn UTR act -93
COc1ccc(C(=O)Nc2nc3c(s2)Cc2cc(OC)ccc2-3)cc1	aSyn UTR act -109
C/C(=N/NC(=O)c1ccc(Cl)s1)c1ccc(NC(=O)COc2ccc(Cl)cc2)cc1	aSyn UTR act -77
N#CCc1nc(CSc2nc3ccccc3s2)cs1	aSyn UTR act -116
COc1cc(Cl)ccc1OCc1cc(C(=O)N2C[C@@H]3CCC[C@H]2C3)no1	aSyn UTR act -176
Cc1ccc(-c2csc3nc4c5ccccc5c(NCCCN(C)C)nn4c(=O)c23)cc1	none
Cc1ccc2c(c1)C1CN(C)CCC1N2C(=O)Nc1ccc(Cl)cc1 (stereo unspecified)	aSyn UTR act -66.1
C=CCSc1n[nH]c(-c2ccccc2)n1	aSyn UTR act -100
CCOc1ccc2c(c1)S/C(=C\c1cccs1)C(=O)N2	aSyn UTR act -134
O=C(Nc1ccccc1F)c1ccc(Cn2cc(Cl)cn2)cc1	aSyn UTR act -84.2
O=C(CN1CC(=O)Oc2ccccc21)OCC(=O)c1ccccc1	aSyn UTR act -100
Cc1cc(=O)oc2cc(NC(=O)C3COc4ccccc4O3)ccc12 (stereo unspecified)	aSyn UTR act -61.6
Cc1cc(NC(=O)NC(=O)c2cccc(OC(F)(F)C(F)F)c2)n[nH]1	aSyn UTR act -119
O=C(Nc1ccc(N2CCCCC2)c(Cl)c1)c1ccc2c(c1)OCCO2	aSyn UTR act -132.3
Nc1ccn([C@@H]2O[C@H](CO)[C@@H](O)C2O)c(=O)n1 (stereo partly specified)	none
O=C(Nc1ccc2ccccc2c1)c1cc(F)c(F)cc1Cl	aSyn UTR act -140
Cc1ccc(-c2nc3ccccn3c2C=O)cc1	aSyn UTR act -107.9
O=C(NCCCCCCNC(=O)c1ccc(Br)s1)c1ccc(Br)s1	aSyn UTR act -108
C=CCNc1oc(/C=C/c2ccccc2)nc1C#N	aSyn UTR act -152
CCCc1cc(C(=O)Nc2cc(Cl)ccc2O)no1	aSyn UTR act -162
O=C(Nc1ccc2ncccc2c1)c1ccccc1Br	aSyn UTR act -297
Clc1ccc(-c2cn3cccnc3n2)cc1	aSyn UTR act -132.1
O=C(Nc1ccc(F)cc1)c1ccc2ncsc2c1	aSyn UTR act -176
O=C(c1ccc([N+](=O)[O-])o1)N1CCN(c2nc3ccc(F)cc3s2)CC1	aSyn UTR act -108
Cc1ccc(C)c(NC(=S)Nc2ncccc2C)c1	aSyn UTR act -136
CC1CCCN(C(=O)COc2ccc3c(c2)OCO3)C1 (stereo unspecified)	aSyn UTR act -69
COc1ccc(Nc2oc(-c3ccc(Cl)cc3)nc2C#N)cc1	aSyn UTR act -77.5
CCOc1ccc2nc(NC(=O)c3cnc(C)cn3)sc2c1	aSyn UTR act -68
CCc1nnc(NC(=O)c2ccc(S(=O)(=O)N(C)c3ccccc3)cc2)o1	none
CC(C)c1ccc2[nH]c3c(c2c1)[C@@H]1CCN2C(=O)CCC[C@H](C3)[C@H]12	aSyn UTR act -92.6
O=C(CSc1nnc(-c2ccccc2)o1)N1CCCC1	aSyn UTR act -102.0
COc1ccc(OCc2cc(C(=O)N3CCCCCCC3)no2)c(Cl)c1	aSyn UTR act -69
Cc1ccc(C2=[N+]([O-])C3(CCCCC3=O)N(O)C2(C)C)cc1 (stereo unspecified)	none
O=Cc1s/c(=N\S(=O)(=O)c2ccccc2)n(CCCCl)c1Cl	none
COc1ccc(Cl)cc1C(=O)Nc1nc2ccccc2[nH]1	none
O=C(c1ccc(Cl)cc1)N1CCCCC(Sc2nnc(-c3ccc4c(c3)OCO4)o2)C1=O (stereo unspecified)	none
Cc1ccc(/C=N/NC(=O)c2nn(C)cc2Cl)cc1	aSyn UTR act -107.8
COc1ccc(C(=O)Nc2ccc3c(c2)nc2n3CCSC2)cc1	aSyn UTR act -67.2
CC(C)c1ccc(-c2cc(C(=O)NN3CCN(C)CC3)c3ccccc3n2)cc1	aSyn UTR act -117
O=C(c1ccc(-c2ccccc2)cc1)N1CCCC1	aSyn UTR act -88
COc1cc2c(cc1OC)C(c1cccs1)N(C(=S)NC(C)C)CC2 (stereo unspecified)	aSyn UTR act -74
Cc1csc(NC(=O)C2COc3ccccc3O2)n1 (stereo unspecified)	none
